Among all 96,000 compounds or so, about 20,000 (21%) were called active. Not all results are given here. Values without a mark were called inactive.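 How the source made its calls: active means CYP2C19 inhibition above a set limit at 5 µM in the primary screen (cut at about 50% in these data); inactive means the rest.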
These compounds were tested against Cytochrome P450 2C19 (Homo sapiens) (UniProt P33261) (assay: blockers of cytochrome P450 2C19 activity – biochemical, luminescence, ADME assay, primary screen (AID 778;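 further: plate controls were negative control wells for no effect and 2.5 mM tranylcypromine positive control for full effect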)). Conditions: CYP2C19 Supersomes, luciferin-H EGE luminescence, 30 min; at 5 µM; stronger effect = higher value.
Sequence of Cytochrome P450 2C19 (Homo sapiens) (P33261 whole entry, looked up): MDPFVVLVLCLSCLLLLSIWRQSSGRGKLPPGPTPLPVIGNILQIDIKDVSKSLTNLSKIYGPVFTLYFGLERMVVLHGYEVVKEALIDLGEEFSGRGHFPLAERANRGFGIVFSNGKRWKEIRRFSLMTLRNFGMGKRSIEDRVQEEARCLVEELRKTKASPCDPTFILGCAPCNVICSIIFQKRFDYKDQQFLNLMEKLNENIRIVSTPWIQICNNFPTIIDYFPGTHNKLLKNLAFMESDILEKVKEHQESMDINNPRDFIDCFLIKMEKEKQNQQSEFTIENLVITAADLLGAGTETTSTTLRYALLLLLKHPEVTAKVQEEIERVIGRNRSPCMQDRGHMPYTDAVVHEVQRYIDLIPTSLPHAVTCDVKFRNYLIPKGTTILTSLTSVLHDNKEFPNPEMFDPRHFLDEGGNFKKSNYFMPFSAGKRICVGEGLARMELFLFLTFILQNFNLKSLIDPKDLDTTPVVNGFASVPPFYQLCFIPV
For `CCOc1ccc(C(=O)Nc2cc(OC)ccc2OC)cc1`, the inhibition was 77% (active). With `O=C(/C=C/c1ccco1)Nc1ccc(Oc2ccccc2)cc1` the inhibition was 8.4%. `Cc1cc(/C=N/n2cnnc2)c(C)n1-c1cccc(C(=O)O)c1` showed an inhibition of 24.9%. For `COc1ccccc1N1CCN(Cc2nnnn2CCc2ccccc2)CC1`, the inhibition was 75.4% (active). Compound `CCOC(=O)c1cnc(-c2ccccc2)nc1Oc1ccc(C)cc1` has an inhibition of 35.2%. In the case of `CCOC(=O)c1ccc(NC(=O)CSc2nnc(COc3ccccc3OC)n2C)cc1`, the inhibition is reported as 38.9%. `COc1ccc(-n2nnnc2SCC(=O)Nc2ccccc2)cc1` was tested, and the inhibition was 48.1%. With `CC/S(CC1CC1(Cl)Cl)=N\S(=O)(=O)c1ccc(C)cc1` (configuration not stated) the inhibition was 9.6%. Compound `Cc1[nH]c2ccccc2c1C(=O)COC(=O)C(C)C` has an inhibition of 25.9%. Work on `O=C1CSC(c2cccc(F)c2)N1c1ccc(O)cc1` (configuration not stated) yielded an inhibition of 26.3%. Compound `COc1ccccc1N=C(C)C1=C(O)COC1=O` has an inhibition of 27.5%. In the case of `COc1ccc(-n2nnc3c(=O)n(CC(=O)N4CCC(Cc5ccccc5)CC4)cnc32)cc1`, the inhibition is reported as 4.8%. `Cc1ccc2[nH]c3c(c2c1)CN(C(=O)CN1CCN(c2ccccc2)CC1)CC3` showed an inhibition of 29.5%. `CCCCN(CC)CCNC(=O)c1[nH]c(C)c(C(C)=O)c1C` was tested, and the inhibition was -8%. Compound `O=C(NCCN1CCOCC1)c1c(F)c(F)c(F)c(F)c1F` has an inhibition of -10.6%. With `CC(Sc1nncs1)C(=O)NCc1ccc2c(c1)OCO2` (configuration not stated) the inhibition was 75.7% (active). Work on `O=S(=O)(c1cccc(-c2nnc(SC(F)F)n2-c2ccccc2)c1)N1CCCCC1` yielded an inhibition of 41.6%. Compound `O=C(Nc1ccc(S(=O)(=O)N2CCCC2)cc1Cl)C1=COCCO1` has an inhibition of 16.2%. `COC(=O)CNC(=O)c1ccccc1F` showed an inhibition of -5.1%. Work on `COc1ccc(CC(NC(C)=O)C(=O)NC2CCN(C(=O)Nc3ccc(C#N)cc3)CC2)cc1OC` (configuration not stated) yielded an inhibition of 32%. Work on `COc1cccc(N(CC(=O)N2CCc3ccccc3C2)S(C)(=O)=O)c1` yielded an inhibition of 31.3%. In the case of `O=S(=O)(/C=C/c1ccccc1)NCCc1ccccn1`, the inhibition is reported as 53.8% (active). Compound `COc1ccc(OC)c(C(=O)c2ccc(C(=O)O)cc2)c1` has an inhibition of -2.7%. Compound `CCN(CC)CCCNC(=O)c1cc(-c2cccc(Cl)c2)on1` has an inhibition of -2.7%. In the case of `CCOC(=O)c1cccc(NC(=O)C2CCCN(S(=O)(=O)c3cnc[nH]3)C2)c1` (configuration not stated), the inhibition is reported as 58.5% (active). `COc1ccc(NC(=O)c2ccc(OC)cc2)cc1` showed an inhibition of -5.6%. `C=CCNc1ncnc2ccc(Br)cc12` was tested, and the inhibition was 20.7%. In the case of `Cc1cc(C)n(C(=O)c2ccc(C)c(S(=O)(=O)N3CCOCC3)c2)n1`, the inhibition is reported as 68.7% (active). Work on `CCC(C)Sc1nnc(-c2c[nH]c3ccccc23)n1CCOC` (configuration not stated) yielded an inhibition of 15.6%. With `Oc1ccc(-c2csc(Nc3cccnc3)n2)cc1` the inhibition was 78.4% (active). `Fc1ccc(N2N=C(c3cccs3)CC2c2ccco2)c(F)c1` (configuration not stated) was tested, and the inhibition was 2.3%. Compound `COc1ccc(OC)c(NC(=O)c2cnn(-c3ccccc3Cl)c2NC(=O)c2ccco2)c1` has an inhibition of -0.9%. Work on `O=C(CN1C(=O)C2C3C=CC(C3)C2C1=O)Nc1nc(-c2ccccn2)cs1` (configuration not stated) yielded an inhibition of -13.1%. In the case of `COc1ccc2c(Cl)c(-c3nnco3)sc2c1`, the inhibition is reported as 19%. For `CC1CCCN(C(C(=O)Nc2ccc(C(C)C)cc2)c2ccc3c(c2)OCO3)C1` (configuration not stated), the inhibition was 17.7%. In the case of `Cc1nc(C)c2c(c1C(F)(F)F)-c1ccccc1C2(F)F`, the inhibition is reported as -21.2%. Compound `O=C(Oc1ccc([N+](=O)[O-])cc1)c1ccc2ccccc2n1` has an inhibition of 0%. `O=C(CSc1ncn[nH]1)Nc1ccnc2ccccc12` gave an inhibition of 27.1%. `C=CCn1c2ccccc2c2nnc(SC(CC)C(=O)Nc3nc(C)c(C(=O)OCC)s3)nc21` (configuration not stated) showed an inhibition of 48.6%. For `Cc1cc2c(cc1C)NC(c1ccccn1)C1=C(CC(C)(C)CC1=O)N2` (configuration not stated), the inhibition was 1.3%. `Nc1ncc(-c2cc3ccccc3oc2=O)s1` was tested, and the inhibition was 51.3% (active). `CCc1ccc(NC(=O)CSc2nc3ccccc3c(=O)n2CCN2CCOCC2)cc1` was tested, and the inhibition was 34.4%. `CCCCOC(=O)Cn1c(=O)n(CC(=O)OCCCC)c2cc(C)ccc21` was tested, and the inhibition was 55.8% (active). `Cc1ccccc1N1CC(c2nc3ccccc3[nH]2)CC1=O` (configuration not stated) was tested, and the inhibition was 81.9% (active). With `CCCC(=O)Nc1nnc(CC(=O)OCC)s1` the inhibition was -0.3%. `CCn1ncc(C2=NOC(C(=O)N3CCN(c4ccccc4)CC3)C2)c1C` (configuration not stated) gave an inhibition of -20.9%. `O=C(NCC(F)(F)F)Nc1nnc(C(F)(F)F)s1` was tested, and the inhibition was -26%. With `Cc1noc(C)c1C(=O)NC(C)c1ccc2c(c1)OCO2` (configuration not stated) the inhibition was 64.5% (active). `CCOc1cc(N2CCOCC2)c(OCC)cc1NC(=O)COc1cccc2cccnc12` showed an inhibition of 3.8%. In the case of `O=C(Cn1cc2c(n1)CCCCC2)NCCN1CCOCC1`, the inhibition is reported as -10.3%. Compound `Cc1cc(C(F)F)n2nc(C(=O)Nc3ccc(S(=O)(=O)NC45CC6CC(CC(C6)C4)C5)cc3)nc2n1` has an inhibition of 21.2%. In the case of `CC/C(C)=N/Nc1nc2sc3c(c2c(=O)[nH]1)CC(C)(C)OC3`, the inhibition is reported as 36.9%. `CC1CCN(C(NC(=O)c2ccco2)C(=O)c2ccccc2)CC1` (configuration not stated) showed an inhibition of 35.9%. With `Cn1c(CN2CCOCC2)nc2cc(NC(=O)c3ccc(Cl)cc3)ccc21` the inhibition was 4.8%. With `CCOc1ccccc1NC(=O)C12CC3CC(C1)CC(c1ccc(C)cc1)(C3)C2` the inhibition was 51.9% (active). `C/C(=C(\C#N)C(=O)NCCCN1CCOCC1)N(C)C` was tested, and the inhibition was -11.3%. For `CC(C)CCNC(=O)CN(C(=O)Cn1nnc(-c2ccc(F)cc2)n1)C1CCCC1`, the inhibition was 17.8%. `CCN(CC)Cc1cc(C(C)=O)ccc1O` gave an inhibition of -2.4%. Compound `S=C(NCCC1=CCCCC1)Nc1ccccc1` has an inhibition of 46.9%. With `Cc1c(C=O)c2ccccn2c1C(=O)c1ccncc1` the inhibition was 85.8% (active). `COCC(=O)Nc1nnc(COc2ccccc2)s1` showed an inhibition of -3%. `CCn1c(CSc2ncccn2)nnc1SCC(=O)N1c2ccccc2CC1C` (configuration not stated) gave an inhibition of 18.8%. `CCCSc1nc(NCc2ccco2)c2c3c(sc2n1)COC(C)(CC)C3` (configuration not stated) gave an inhibition of 13.8%. For `COc1ccc(NC(=O)c2c(SC)nsc2SC)cc1`, the inhibition was 7.1%. With `O=C(c1ccc2c(c1)N(Cc1ccc(F)cc1)C(=O)CS2)N1CCOCC1` the inhibition was 23.9%. In the case of `COc1ccccc1C(=O)Oc1ccc(N2C(=O)CCC2=O)cc1`, the inhibition is reported as -7.5%. Work on `CCC(CC)C(=O)Nc1cc(C(=O)OC)cc(C(=O)OC)c1` yielded an inhibition of 1.1%. `COc1c(O)cccc1-c1nnn(CCC(=O)OCC(=O)c2ccccc2)n1` gave an inhibition of 19.5%. `Cc1cc(C)n2nc(C(=O)NC(C)(C)C)nc2n1` was tested, and the inhibition was -2.8%. `CCCCn1c(SCc2ncc(-c3ccccc3)o2)nc2cc(S(N)(=O)=O)ccc21` showed an inhibition of 25%. In the case of `Fc1ccccc1C(c1nnnn1Cc1ccc2c(c1)OCO2)N1CCN(Cc2ccccc2)CC1` (configuration not stated), the inhibition is reported as 62.9% (active). With `CCOC(=O)C1=C(C)NC(C)=C(C(=O)OCC)C1c1ccccn1` the inhibition was 50.3% (active). Work on `CC(CN1CCOCC1)c1ccccc1` (configuration not stated) yielded an inhibition of 26.4%. Compound `COCCCNC(=O)C1CC(=O)N(c2ccc(C)cc2)C1` (configuration not stated) has an inhibition of 5.7%. Compound `Cc1ccc(O)c(CNc2nc3ccccc3n2C)c1` has an inhibition of 39.6%. `Cc1[nH]n(-c2cccc(Cl)c2)c(=O)c1/C=N/n1c(C)nc2ccccc2c1=O` showed an inhibition of 20.6%. With `CCCCNCc1ccc(SC)cc1` the inhibition was 69.4% (active). In the case of `CCn1nc(C(=O)OCC(=O)N2c3ccccc3CC2C)c2ccccc2c1=O` (configuration not stated), the inhibition is reported as 66.9% (active). `CCCc1nc2ccccc2c(=O)n1/N=C/c1ccc(O)c(O)c1` was tested, and the inhibition was 54.2% (active). In the case of `Cn1cnc([N+](=O)[O-])c1Sc1ccccc1`, the inhibition is reported as 30.3%. Work on `CCOC(=O)Cc1csc(NC(=O)CSc2nc(C)cc(=O)[nH]2)n1` yielded an inhibition of 12.8%. For `Cc1noc(C)c1C(=O)OCC(=O)/C=C1\N(C)c2ccccc2C1(C)C`, the inhibition was 60.2% (active). With `CC(C)NS(=O)(=O)c1ccc(NC(=O)C2CCCCC2)cc1` the inhibition was 13.3%. Work on `Cc1ccsc1C(C(=O)NC1CCCCC1)N(C(=O)Cc1cccs1)C1CC1` (configuration not stated) yielded an inhibition of -2.9%. `CC(C)CNC(=O)c1cc(-c2ccc(Br)cc2)on1` was tested, and the inhibition was -6.3%. In the case of `COc1ccc(-c2cc(C)nc3nc(N)nn23)cc1`, the inhibition is reported as -16.3%. `COc1ccc(S(=O)(=O)N2CCN(C(=O)c3cccs3)CC2)cc1OC` showed an inhibition of 43.6%. With `COc1ccccc1N1CCN(C(=O)CN(Cc2ccc(Cl)cc2)S(C)(=O)=O)CC1` the inhibition was 34%. For `CCOc1ccc(S(=O)(=O)n2ccnc2)c2ccccc12`, the inhibition was 66.5% (active). In the case of `COc1ccc(/C=C2/S/C(=N/N=C3\CC4CCC3(C)C4(C)C)NC2=O)cc1` (configuration not stated), the inhibition is reported as -9.6%. With `CC12c3ccccc3C(c3ccccc31)C1C(=O)N(Cc3cccnc3)C(=O)C12` (configuration not stated) the inhibition was 81.2% (active). `Cc1ccc2nc(-c3ccccc3)cc(C(=O)O)c2c1` gave an inhibition of -3.4%. For `COc1ccc(Nc2ncc(C(=O)N3CCN(c4ccccc4OC)CC3)c3ccccc23)cc1`, the inhibition was 51.6% (active). In the case of `CC(C)c1ccc(Nc2ncccc2C#N)cc1`, the inhibition is reported as 22.2%. `Cc1nnc(SCC(=O)N/N=C/c2cn(-c3ccccc3)nc2-c2ccc(F)cc2)n1-c1ccccc1` gave an inhibition of 3.9%. For `CC(=O)c1nn(-c2cccc(Br)c2)cc1C(=O)c1cccc2ccccc12`, the inhibition was 9.4%. Compound `COc1cccc(-c2nn(C)c3sc(C(=O)N4CCN(c5ccccc5)CC4)cc23)c1` has an inhibition of 23.7%.
